An excerpt weighted towards active compounds, which were near 4.1% of everything screened.
NSD2 inh – inhibitors of human histone methyltransferase NSD2; NSD2 peptide methylation, AlphaScreen, 120 min; inhibition, % at 12.5 µM; hit rate 0.54% among 310,000; AID 743445; in the data active = inhibition above about 50%
Target sequence (O96028 whole entry, looked up): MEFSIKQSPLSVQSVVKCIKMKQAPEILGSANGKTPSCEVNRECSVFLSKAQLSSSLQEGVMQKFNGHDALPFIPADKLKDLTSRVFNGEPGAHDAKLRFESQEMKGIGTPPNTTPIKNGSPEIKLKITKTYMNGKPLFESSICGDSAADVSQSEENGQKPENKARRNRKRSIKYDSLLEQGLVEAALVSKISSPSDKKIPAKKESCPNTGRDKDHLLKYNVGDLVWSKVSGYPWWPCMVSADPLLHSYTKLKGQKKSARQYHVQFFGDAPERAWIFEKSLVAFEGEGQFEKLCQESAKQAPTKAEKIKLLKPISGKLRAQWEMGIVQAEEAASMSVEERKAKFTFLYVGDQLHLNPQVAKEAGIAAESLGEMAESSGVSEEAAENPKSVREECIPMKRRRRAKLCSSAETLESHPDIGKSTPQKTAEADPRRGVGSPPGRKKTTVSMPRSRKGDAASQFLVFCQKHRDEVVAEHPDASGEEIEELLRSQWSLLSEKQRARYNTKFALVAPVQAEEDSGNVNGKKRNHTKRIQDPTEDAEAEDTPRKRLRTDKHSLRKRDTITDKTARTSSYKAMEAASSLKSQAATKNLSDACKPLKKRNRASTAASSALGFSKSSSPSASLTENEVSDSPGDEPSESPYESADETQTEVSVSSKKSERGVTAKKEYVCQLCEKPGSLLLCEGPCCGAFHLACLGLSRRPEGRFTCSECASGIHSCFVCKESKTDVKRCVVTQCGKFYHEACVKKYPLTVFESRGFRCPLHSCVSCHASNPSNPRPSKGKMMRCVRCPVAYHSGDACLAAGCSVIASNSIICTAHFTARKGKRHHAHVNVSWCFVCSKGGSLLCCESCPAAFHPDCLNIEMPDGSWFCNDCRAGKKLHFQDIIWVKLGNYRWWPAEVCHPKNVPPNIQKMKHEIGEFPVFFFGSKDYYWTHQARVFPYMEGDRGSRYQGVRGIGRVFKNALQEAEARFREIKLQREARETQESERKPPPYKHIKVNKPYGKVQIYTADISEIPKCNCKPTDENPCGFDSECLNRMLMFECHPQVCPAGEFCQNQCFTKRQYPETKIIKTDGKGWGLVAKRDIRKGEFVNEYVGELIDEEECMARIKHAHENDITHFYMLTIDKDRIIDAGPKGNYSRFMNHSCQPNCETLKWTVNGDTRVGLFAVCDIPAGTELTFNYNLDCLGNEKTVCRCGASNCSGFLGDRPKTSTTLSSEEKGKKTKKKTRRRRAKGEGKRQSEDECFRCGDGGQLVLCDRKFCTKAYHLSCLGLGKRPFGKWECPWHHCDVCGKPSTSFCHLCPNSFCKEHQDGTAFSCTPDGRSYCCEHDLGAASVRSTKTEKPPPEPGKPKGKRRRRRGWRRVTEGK
PglD inh – blocks C. jejuni PglD acetyltransferase activity. AID 602405. inhibition, % at 12.5 µM. hit rate 0.098% among 360,000. purified PglD enzyme, DTNB colorimetric CoA detection; in the data active = inhibition above about 16%, passing the limit was not always enough; inconclusive = no clear call, values can overlap the other calls
CASP6 VEID inh – caspase-6 (human) enzyme inhibition; inhibition, % at 12.5 µM; purified caspase-6, Z-VEID-R110 cleavage fluorescence; hit rate 0.53% among 350,000; P55212;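 active = mean inhibition across replicates at least about 35%, with every replicate also reaching that limit, limit read from the data; inconclusive = only one of the two criteria met; inactive = neither criterion met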;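 also: 0% = median of neutral control wells and 100% = no fluorescence left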
ALR inh – inhibitors of human sulfhydryl oxidase ALR. P55789. purified ALR, DTT oxidation, H2O2 HRP-luminol luminescence. inhibition, % (concentration not given with the values). hit rate 3.8% among 290,000;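 active = mean replicate inhibition above about 79%, with every replicate also reaching it, limit read from the data; inconclusive = only one of the two criteria met; inactive = mean below limit and not every replicate reaching it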
HIV Env fusion – HIV envelope-mediated fusion inhibition; inhibition, % at 12.3 µM; HeLa-JRFL Env/CEM21 cell fusion, luciferase; hit rate 1.1% among 360,000;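 active = mean replicate inhibition score of at least 50 and every replicate individually at or above 50; inconclusive = only one of the two criteria met; inactive = mean below 50 and not all replicates reaching 50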;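 also: 0% = plate neutral controls and 100% = maraviroc near 300 nM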
F508del corr – correctors of CFTR F508del function in bronchial epithelial cells. CFBE cells, YFP halide quenching; stimulated with forskolin plus potentiator P3; % fluorescence drop versus neutral controls. activity (quench increase), % at 7.58 µM. hit rate 0.36% among 350,000. AID 720511;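 active = mean added fluorescence quench of at least 8% versus neutral control, with both replicates also reaching 8%; inconclusive = only one of the mean or replicate conditions met; inactive = mean below 8% and not both replicates reaching 8%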;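 also: cells transiently co-express mutant CFTR-F508del with the halide-sensitive YFP; corrector assay measuring rescue of mutant channel to the surface after 24 h compound exposure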
* = called active by the depositor; ? = inconclusive; . = no result given; ! = a repeat was not active; [ ] = another dose, or the depositor's remark.

SMILES	NSD2 inh	PglD inh	CASP6 VEID inh	ALR inh	HIV Env fusion	F508del corr
O=C1CSC(c2cccc(F)c2)N1c1ccccc1 (stereo not given)	-3	-7	-2	98*	0	-1
CC(C)NC(=O)Nc1ccc2c(c1)C(=O)N([C@H](C)CO)C[C@@H](C)[C@H](CN(C)S(=O)(=O)c1ccccc1)OCCCC[C@H](C)O2	.	-2	2	.	-10[16.7 µM]	2
COCCCn1c(=O)/c(=C/c2ccccc2OC(F)F)s/c1=C(\C#N)C(=O)NCCOC	.	.	-1	.	6	1
Cc1c(NC(=O)CN2CCN(c3ccc(O)cc3)CC2)c(=O)n(-c2ccccc2)n1C	0	.	0	99*	15	1
O=c1[nH]c(/C=C/c2ccc(Cl)cc2Cl)c([N+](=O)[O-])c(=O)[nH]1	1	-1	29	97*	-3	-1
CN(C)c1ccc(N2CC(C)(C)C2=O)cc1	1	.	1	99*	-5	2
C[C@@H]1CN([C@@H](C)CO)C(=O)c2cc(C#CCN(C)C)cnc2O[C@H]1CN(C)Cc1ccc(-c2ccccc2)cc1	.	-2	-25	.	12[16.7 µM]	9.2*!
O=C(O)CCc1ccc(-c2cccs2)n1-c1ccc(C(=O)O)cc1	.	4	9	34	0	0
N#CCCN(C(=O)CN1CCN(S(=O)(=O)c2ccc3c(c2)OCCO3)CC1)c1ccc(F)cc1	-2	-1	1	5	2	1
Cc1ccc(C)c(N(C(=O)c2nsc(Cl)c2Cl)C(C(=O)NC2CCCC2)c2ccc(O)cc2)c1 (stereo not given)	-1	-9	.	0	89*	.
CC(C)C#Cc1ccc2c(c1)O[C@@H](CN(C)S(=O)(=O)c1cn(C)cn1)[C@H](C)CN([C@H](C)CO)S2(=O)=O	.	0	1	.	.	0
COc1cccc(NC(=O)N[C@@H]2C=C[C@@H](CC(=O)Nc3ccccc3)O[C@@H]2CO)c1	.	.	1	.	.	-3
COc1ccc(N2CCN(C(=O)C3(C)CC3(Cl)Cl)CC2)cc1 (stereo not given)	-2	.	.	99*	-5	.
CNC[C@@H]1OCCCC[C@H](C)Oc2ccc(NC(=O)Nc3c(C)noc3C)cc2C(=O)N([C@H](C)CO)C[C@H]1C	.	.	.	.	10[16.7 µM]	1
CC(=O)C1=C(O)C(=O)N(Cc2ccccc2)C1c1ccc(Cl)cc1 (stereo not given)	1	0	1	4	12	.
COc1ccc2c3c([nH]c2c1)[C@@H](CO)N(Cc1ccccc1)CC31CCN(C(=O)Nc2cccc(F)c2)CC1	.	.	-2	.	1[16.7 µM]	0
CCOc1ccc(CCNC(=O)CS(=O)(=O)Cc2nc(-c3ccccc3F)oc2C)cc1	-1	-4	5	-3	9	2
Nc1ncc2c(n1)-c1ccoc1CC2	-1	-1	3	89*	-7	3
Cc1cc(C)cc(N(C(=O)Cc2cccs2)C(C(=O)NC2CCCCC2)c2ccccn2)c1 (stereo not given)	-2	-1	.	-1	119*	.
COc1ccc(CC(=O)Nc2nc3ccc(F)cc3s2)cc1S(=O)(=O)N1CCOCC1	-2	.	.	99*	.	.
O=S1(=O)C[C@@H](O)[C@@H](Nc2ccc(Cl)cc2)C1	0	7	.	98*	-70	.
Cc1cc(/C=N/Nc2ncnc(N)c2[N+](=O)[O-])c(C)n1-c1ccccc1	11	-4	-1	27	55*	2
Cc1ccc(C(=O)CC(=O)COc2ccc(Cl)cc2C)cc1	-3	.	-1	-6	-7	-1
COc1ccc(-c2n(Cc3ccccc3)c3ccccc3[n+]2Cc2ccccc2)cc1	.	.	0	2	70*	.
C/C=C/c1ccc([C@@H]2[C@@H](CO)N3C(=O)CN(Cc4ccccc4)C[C@@H]23)cc1	.	.	2	.	.	-2
COc1ccc(CN(C)C[C@H]2OCCCC[C@H](C)Oc3ccc(NC(=O)CCC(F)(F)F)cc3C(=O)N([C@H](C)CO)C[C@@H]2C)cc1	.	0	1	.	-15[16.7 µM]	1
CCOc1ccc(C2C3=C(CCCC3=O)Nc3ccc4ncccc4c32)cc1 (stereo not given)	-6	6	3	-22	-29	1
Cc1ccccc1NC(=O)CC(=O)Nc1ccccc1C	-2	-5	-1	3	-4	-1
